# Assay outcomes (PubChem)
# Only some compounds are listed: those with a hit (about 2.6% of all), similar ones and a draw of the others.
# p53 reactivator: re-activators of mutant p53 | H1299 p53-A138V BP100-luciferase reporter, luminescence, 24 h | Potency, µM (titrated, usually from 92.2 µM), inactives show at the highest dose activity change, positive = activation, most hits filed as activators | 320,000 compounds, 0.063% hits; active = well fitted activation curve with a large enough effect; inconclusive = small, poorly fitted or top-dose-only effect; inactive = no such curve, though single readings can be large or run the other way; note: potency is the fitted concentration of half-maximal effect; % of control where 0% means no effect; nearly all actives have a fitted effect of over 45% in size
#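 H1299 (p53-null), stable ts p53-A138V + BP100-Luc; 1000 cells/well, Opti-MEM/10% FBS; cpd 4 pt, 1:5; 24 h, 37 deg C, 5% CO2; detection reagent 10 min RT; luminescence.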
# KCNH2 3.1 inh: KCNH2 3.1 (human) potassium channel inhibition. U2OS KCNH2 3.1, thallium flux FluxOr; stronger effect = lower value. activity change, % (tested at about 1.8 µM). 340,000 compounds, 0.95% hits;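 active = maximum activity change below -70%; inconclusive = maximum activity change from -70% to -50%; inactive = maximum activity change above -50%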;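 note: thallium influx rate constant from kinetic fluorescence after stimulation buffer; % is set by controls: 0 for no effect and ±100 for the full control effect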
#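 Thallium flux read-out: FluxOr dye with Red40 quencher in HBSS/HEPES, 45 min at RT. Rate constants from kinetic reads were normalized to positive and negative DMSO controls. Cells: U2OS virally expressing the 3.1 isoform.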
# KCNH2 WT inh: inhibitors of human wildtype KCNH2 potassium channel | Q12809 | U2OS, BacMam KCNH2, thallium flux FluxOr; stronger effect = lower value | activity change, % at 1.84 µM | 340,000 compounds, 0.37% hits | AID 720551;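 active = maximum activity change below -70%; inconclusive = maximum activity change between -70% and -50%; inactive = maximum activity change above -50%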; note: % is set by controls: 0 for no effect and ±100 for the full control effect
#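 U2OS cells were transduced with wild-type KCNH2 virus (2.03 x 10^8 / mL) for 4 h at room temperature, then cultured overnight at 37 C. Thallium flux was read with FluxOr dye. Rate constants were normalized to DMSO controls.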
# TRPV1 ag: activates the human vanilloid receptor TRPV1. Q8NER1. TRPV1-expressing cells, Fluo-8 calcium influx, agonist mode. activation, % at 8.33 µM. 320,000 compounds, 0.19% hits; in the data active = activation above about 80%; inconclusive = between about 30% and that limit; note: 0% is about no effect
# Target sequence (Q8NER1 whole entry, looked up): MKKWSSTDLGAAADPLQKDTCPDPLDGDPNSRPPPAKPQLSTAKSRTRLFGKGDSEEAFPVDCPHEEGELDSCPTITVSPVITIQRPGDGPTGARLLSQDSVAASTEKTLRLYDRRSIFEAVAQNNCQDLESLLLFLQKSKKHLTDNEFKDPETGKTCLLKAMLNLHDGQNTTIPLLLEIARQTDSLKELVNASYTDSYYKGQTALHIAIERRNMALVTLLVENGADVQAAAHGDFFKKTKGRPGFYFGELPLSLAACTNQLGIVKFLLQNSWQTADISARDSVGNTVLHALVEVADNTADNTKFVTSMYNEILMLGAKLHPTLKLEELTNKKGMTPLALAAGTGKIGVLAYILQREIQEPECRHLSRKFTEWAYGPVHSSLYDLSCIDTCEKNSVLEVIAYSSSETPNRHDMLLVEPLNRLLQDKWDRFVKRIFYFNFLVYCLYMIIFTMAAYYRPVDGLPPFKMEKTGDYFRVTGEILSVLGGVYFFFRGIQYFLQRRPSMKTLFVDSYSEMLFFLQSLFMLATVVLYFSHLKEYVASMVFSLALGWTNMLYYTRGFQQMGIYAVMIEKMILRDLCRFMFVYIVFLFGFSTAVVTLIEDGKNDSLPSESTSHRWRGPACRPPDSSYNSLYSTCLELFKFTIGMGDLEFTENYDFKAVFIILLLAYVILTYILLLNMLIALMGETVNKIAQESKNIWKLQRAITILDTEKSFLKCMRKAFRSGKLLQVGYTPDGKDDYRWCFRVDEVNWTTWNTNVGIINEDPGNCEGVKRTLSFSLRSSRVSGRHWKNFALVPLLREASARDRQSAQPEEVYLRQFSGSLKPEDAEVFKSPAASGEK
#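 Cells expressing TRPV1 were dye-loaded with Fluo-8 and read kinetically: 10 s baseline, 3 min after compound (agonist portion), then 2 min after EC20 capsaicin (allosteric enhancer portion). Calcium-bound dye fluorescence at 480/520 nm.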
# ClpP mod: qHTS Assay for Activators of ClpP | 340,000 compounds, 1.9% hits | Potency, µM (top dose mostly 57.5 µM), without a hit: top-dose activity change, negative = active | AID 651965, 2013 | purified B. subtilis ClpP, FRET peptide cleavage, 20 min; active = well fitted falling curve with a large enough effect; inconclusive = small, poorly fitted or top-dose-only effect; inactive = no such curve, though single readings can be large or run the other way; note: potency is the fitted concentration of half-maximal effect; the source files actives as falling curves though it sought activators and does not explain the sign; nearly all actives have a fitted effect of over 65% in size
#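 Buffer: 100 mM Tris/HCl pH8, 100 mM KCl, 0.05% low protease BSA, 2.5% glycerol, 0.01% Tween-20. ClpP 10 microg/mL final; 20 min RT; delta FRET normalized to ADEP and DMSO controls.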
# TRPV1 PAM: potentiators of human vanilloid receptor 1 (TRPV1) | 320,000 compounds, 0.02% hits | potentiation, % at 8.33 µM | TRPV1-expressing cells, Fluo-8 calcium influx, capsaicin EC20 potentiation | Q8NER1; in the data active = potentiation above about 80%; inconclusive = between about 30% and that limit; note: 0% is about no effect
#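 Fluo-8 calcium influx in TRPV1-expressing cells, kinetic read (ex 480/em 520 nm). Compound added and read 3 min for agonist activity, followed by capsaicin at EC20 final and 2 min further read for enhancement.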
# An asterisk follows results filed as active; ? = inconclusive; . = no result given.
SMILES,p53 reactivator,KCNH2 3.1 inh,KCNH2 WT inh,TRPV1 ag,ClpP mod,TRPV1 PAM
CCc1ccc(-c2[nH]nc3nc(-c4cc(OC)ccc4OC)cc(C(=O)O)c23)cc1,.,.,.,.,-6%,.
O=C(CC1CCCC1)N1CCCC(Nc2cccc(F)c2)C1 (configuration not stated),-6%,-6,-6,84*,.,-11
CCCCN(CCCC)c1ccc(/C=C/c2ccnc3ccccc23)cc1,.,.,.,.,1%,.
CN(CC(=O)Nc1cccc(F)c1)C(=O)CCCN1C(=O)c2cccc3cccc(c23)C1=O,-5%,-15,-2,2,14µM*,-18
Cc1ccc2oc(-c3ccc(C)c(NC(=O)/C=C/c4ccco4)c3)nc2c1,.,.,.,.,-9%,.
Cc1ccc(C)c(Cc2c(C)nc3c(C(=O)N4CCOCC4)cnn3c2C)c1,-28%,-3,5,-2,28µM*,10
C[C@H](NC(=O)OC(C)(C)C)[C@@H](O)c1ccco1,.,.,.,.,-2%,.
CC(C)(C)c1cc(=O)n2c(C#N)c(C#N)nc2[nH]1,-10%,2,1,1,28µM*,1
C/C(=N\N=C\c1ccccc1F)c1nnn(-c2nonc2N)c1C,?,-71*,20,10,1%,-4
Cc1ccc(Nc2nc(N)nc(CN3CCN(Cc4ccc5c(c4)OCO5)CC3)n2)cc1,-17%,-80*,-44,-1,0%,-7
Nc1c(-c2ccccc2)cnn1-c1ccccc1,23%,-9,-2,2,-2%,-1
CC(C)c1ccc(OCC(=O)N(Cc2cccs2)C2CCS(=O)(=O)C2)cc1 (configuration not stated),.,.,.,.,1%,.
O=S(=O)(Nc1ccc(-c2ccc(N3CCCC3)nn2)cc1)c1ccccc1Cl,.,.,.,.,-10%,.
CCCCN1C(=O)c2ccc(C(=O)Nc3ccc(C)c(S(=O)(=O)N(C)C)c3)cc2C1=O,7%,-74*,6,5,-2%,-12
O=C(OCc1cn([C@H]2C[C@H](c3ccc(Cl)cc3)N(C(=O)C3CCCCC3)C[C@@H]2O)nn1)c1ccccc1,.,-82*,-37,.,-4%,.
COc1ccc(-c2cc(C(F)(F)F)nc(NCc3ccco3)n2)cc1OC,4%,-9,4,2,?,3
CCC(=O)Oc1ccc(C(=O)Nc2ccc([N+](=O)[O-])cc2)cc1,17%,9,-159*,?,0%,16
COC(=O)c1ccc(COc2ccc(C3C4=C(CCCC4=O)Nc4onc(C)c43)cc2)cc1 (configuration not stated),-5%,-8,11,3,28µM*,7
Nc1ncc(S(=O)(=O)NCc2cccc(Cl)c2)cn1,.,.,.,.,-2%,.
COc1cccc(-c2sc3ccc(OC)cc3c2-c2cc(F)cc(OC)c2)c1,17%,-23,-3,2,?,-3
COc1ccc(/C=C2\SC(=O)N(CCNC(=O)CN3C(=O)NC4(CCCC4)C3=O)C2=O)cc1,9%,4,2,1,-5%,17
Cc1coc2c(C)c3oc(=O)c(CCC(=O)N4CCC(C(=O)NCCCC(=O)O)(c5ccccc5)CC4)c(C)c3cc12,1%,-197*,-21,-4,4%,18
Cc1ccccc1CSCCNS(C)(=O)=O,-1%,-79*,-19,-2,0%,1
COC(=O)c1cc2c(ccn2-c2ccc(F)cc2)n1Cc1ccc(OC)cc1,15%,-6,-21,5,22µM*,-3
c1ccc(CSc2nnc(-c3cccs3)o2)cc1,?,-9,9,5,-6%,18
CCOC(=O)C1CCN(C(=O)Cn2nc(C)n3c(cc4c(OC)cccc43)c2=O)CC1,.,.,.,.,2.8µM*,.
CC(C(=O)Nc1ccccc1-c1ccccc1)N1CCN(C(=O)c2ccccc2)CC1 (configuration not stated),-3%,12,23,-2,.,8
C/C=C\C(=O)Nc1cccc(C2=NOC3(C2)C[C@@H](C(N)=O)N(C(=O)CCCCC)C3)c1 (some centres not stated),-3%,6,-85*,2,-2%,?
CC(OC(=O)c1cccnc1SCc1cc(=O)n2ccccc2n1)c1ccccn1 (configuration not stated),6%,-9,-4,1,-23%,3
